# Hits are enriched below; roughly 0.96% of the tested compounds scored in any of these assays.
# HDAC3 inhib – human HDAC3 inhibition | inhibition, % at 8.3 µM | recombinant HDAC3, fluorogenic peptide/trypsin coupled, fluorescence | AID 2718 | 0.15% of 320,000 active | O15379; in the data active means inhibition above about 26%, passing the limit was not always enough; inconclusive means no clear call, values can overlap the other calls
# Target sequence (O15379 whole entry, looked up): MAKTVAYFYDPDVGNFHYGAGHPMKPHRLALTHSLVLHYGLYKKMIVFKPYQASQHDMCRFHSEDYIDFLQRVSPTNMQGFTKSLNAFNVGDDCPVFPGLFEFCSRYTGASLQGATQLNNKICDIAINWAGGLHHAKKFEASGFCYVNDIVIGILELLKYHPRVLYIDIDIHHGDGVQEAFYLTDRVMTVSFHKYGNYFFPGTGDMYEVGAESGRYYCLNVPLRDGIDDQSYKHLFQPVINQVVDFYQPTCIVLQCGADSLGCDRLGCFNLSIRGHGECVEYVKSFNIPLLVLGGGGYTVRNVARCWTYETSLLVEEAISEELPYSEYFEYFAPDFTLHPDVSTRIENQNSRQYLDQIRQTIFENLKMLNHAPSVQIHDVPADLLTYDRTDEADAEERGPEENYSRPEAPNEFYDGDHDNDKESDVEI
# DAGLB inhibitor – diacylglycerol lipase beta (human) inhibition | Q8NCG7 | inhibition, % at 5.17 µM | 0.059% of 340,000 active | HEK293T DAGLB membrane lysate, EnzChek fluorogenic substrate; in the data active means inhibition above about 34%;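 further: 0% = enzyme with vehicle and 100% = wells lacking enzyme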
# Rtt109 Vps75 – C. albicans Rtt109 histone acetyltransferase inhibition. Q5AAJ8. purified Rtt109/Vps75, ThioGlo CoA-SH fluorescence, 4 h. inhibition, % at 34.9 µM. 0.16% of 330,000 active. AID 540336;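 active means inhibition of at least 50% in every replicate; inconclusive means best replicate reaches 50% inhibition but some replicates fall short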
# V-ATPase pHluor – regulators of yeast V-ATPase proton transport; S. cerevisiae, pHLuorin cytosolic pH fluorescence; response, % at 10 µM; 0.37% of 350,000 active; AID 504577; in the data active means response mostly above about 7.3%, no sharp cut-off; inactive means mostly below about 5.4%; further: actives read high
# MIN6 prolif-1 – inducers of beta-cell replication in MIN6 cells; MIN6 cells proliferation, ATPlite luminescence, 48 h; cells starved in 0.2% serum; 100% = growth in 10% serum; proliferation, % at 10 µM; 0.29% of 330,000 active;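 active means compounds whose signal lies at least 3.5 SD above the mean of all wells on their plate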;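 further: 0% = DMSO-treated cells in low-serum medium and 100% = 10% serum control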
# MIN6 prolif-2 – confirmation of inducers of beta-cell replication in MIN6 cells; shares compounds with MIN6 prolif-1; MIN6 beta-cell proliferation, ATPlite luminescence, 48 h; cells kept in 0.2% serum; scaled between 0.2% and 10% serum; 920 tested, under 10 active; AID 463095; proliferation increase, % at 50 µM;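 active means proliferation increase above 40% at any of the four tested concentrations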
# Numbers without * were called inactive; ? = inconclusive; nt = no result shown.
SMILES,HDAC3 inhib,DAGLB inhibitor,Rtt109 Vps75,V-ATPase pHluor,MIN6 prolif-1,MIN6 prolif-2
COc1cc(NC(=O)C2CC3CCC2C3)c(OC)cc1Cl (stereo not given),3,-13,-20,-2,-1,nt
O=C(c1cc2cc(F)ccc2[nH]1)N1CCN(C(=O)c2ccco2)CC1,?,2,-6,0,-2,nt
Cc1ccc(N(CC(=O)NCc2ccccn2)S(=O)(=O)c2ccccc2)cc1C,0,-5,10,-2,9.0*,2
COc1ccccc1C(=O)COC(=O)c1cc([N+](=O)[O-])ccc1N1CCOCC1,2,-1,4,2,10,nt
COc1ccc(NC(=S)N(Cc2ccc(C(=O)O)cc2)Cc2ccc(OC)c(OC)c2)cc1,9,-2,11,0,9.2*,0
COC(=O)c1sccc1NC(=O)Nc1ccc(C)cc1,-4,-10,2,-2,-5,nt
Cn1c(=N)n(CC(=O)O)c2ccccc21,-5,0,-1,0,5.8*,0
COc1ccc(COC(=O)C2=C(C)NC(=O)NC2c2ccc(OC)c(OC)c2)cc1 (stereo not given),1,1,7,2,6.2*,3
CC1CCN(CC(=O)Nc2ccc(S(=O)(=O)N3C(C)CCCC3C)cc2)CC1 (stereo not given),-4,-2,-2,2,0,nt
CCN(C(=O)CN1CCCCC1)c1c(N)n(Cc2ccccc2)c(=O)[nH]c1=O,1,-1,1,-1,-1,nt
CCOC(=O)CSc1nc2ccccc2c(=O)n1C1CCCC1,-5,-6,1,0,5.3*,-6
O=[N+]([O-])c1cn(-c2nc(-c3ccco3)cc(C(F)(F)F)n2)cn1,-5,-2,-6,-1,7.7*,0
CCc1cc(=O)oc2cc(C)cc(OC(C)C(=O)NCc3ccncc3)c12 (stereo not given),-9,0,-11,-1,0,nt
C=CCNc1nc(-c2ccccc2)c(C(=O)OCC)cc1C#N,2,-2,-4,1,5.3*,-6
Fc1cccc(Nc2nc3ccccc3n3nnnc23)c1,4,-5,22,1,13*,4
O=C(NCCN1CCOCC1)c1cc2ccccc2[nH]1,-2,-6,-5,4,8.2*,0
COCCCNc1nc(N)c([N+](=O)[O-])c(Nc2ccccc2OC)n1,2,nt,-1,7,7.2*,3
CC(/C=C/c1ccccc1)=N\NC(=O)Cn1cncn1,12,0,1,2,4,nt
O=C(CS(=O)(=O)c1ccc(Br)cc1)N1CCOCC1,3,1,-2,1,11*,-3
Cn1nccc1C(=O)OCC(=O)Nc1cccc(Cl)c1,1,3,-6,4,-1,nt
O=C(O)CSc1nnc2c(n1)[nH]c1ccccc12,4,-1,5,1,0,nt
O=C(/C=C/c1ccccc1)N/C(=C/c1ccccc1)C(=O)N1CCOCC1,6,-1,3,5,0,nt
COC(=O)C1=C(O)/C(=C\c2ccc(OCC(=O)Nc3ccccc3)cc2)N=C1C,5,1,3,0,-4,nt
COc1ccc(C)cc1NC(=O)c1cc(C2CC2)nc2c1c(C)nn2C1CCS(=O)(=O)C1 (stereo not given),nt,-1,4,0,nt,nt
CCOC(=O)C1CCN(C(=O)c2ccc(C)o2)CC1,-6,-3,-1,0,9.3*,5
SMILES,HDAC3 inhib,DAGLB inhibitor,Rtt109 Vps75,V-ATPase pHluor,MIN6 prolif-1,MIN6 prolif-2
CN=C(Nc1cc(C)nn1CCC#N)c1ccccc1,-2,-1,28,3,-1,nt
COc1ccc(S(=O)(=O)n2nc(OC(=O)c3ccc(C)cc3)cc2N)cc1,61*,-1,1,2,-4,nt
Cc1ccc(Oc2cc(N3CCOCC3)nc(-c3ccccc3)n2)cc1,-7,0,-8,1,-4,nt
CCOc1cc(S(=O)(=O)N2CC=C(c3ccc(F)cc3)CC2)c(OCC)cc1-n1cnnn1,-4,2,-7,-2,-4,nt
Cc1cc(C)nc(-n2nc(C)cc2NC(=O)CN2CCC(C)CC2)n1,-7,0,31,-6,4.9*,-6
COCCCNC(=O)CN(c1ccc(F)cc1)S(=O)(=O)c1ccc2c(c1)OCCO2,-3,-2,-7,-1,6.0*,-1
COc1ccc(N(C(=O)CNC(=O)c2cccs2)C(C(=O)NC2CCCC2)c2ccncc2)cc1 (stereo not given),-5,0,0,3,7.3*,0
Cc1cc(C)cc(NC2=NCC(=O)N2Cc2ccccc2)c1,0,3,8,6,-5,nt
CCOC(=O)C1CCCCN1Cc1ccc(OC)c(OC)c1 (stereo not given),5,0,4,0,8.0*,2
O=C1OC(c2ccccc2)=N/C1=C\C=C\c1ccco1,41*,3,22,-4,0,nt
CCCn1c(SCC(=O)c2c(C)[nH]c(C)c2C(=O)OCC)nc2ccccc21,4,-4,8,-1,6.8*,-4
CCOc1ccc(C(=O)CCC(=O)NNC(=O)c2ccncc2)cc1,2,1,-6,1,2,nt
COc1cc(C(=O)Oc2cc(N)n(S(=O)(=O)c3ccc(F)cc3)n2)cc(OC)c1OC,7,1,6,2,-3,nt
Cc1cc(NC(=O)c2c(-c3c(Cl)cccc3Cl)noc2C)n(C)n1,-1,2,1,-1,6.8*,2
CN(Cc1ccco1)C(=O)CN1C(=O)NC2(CCCCC2)C1=O,-12,1,3,6,1,nt
COc1cccc(CNCc2cc(OC)cc(OC)c2)c1,-1,-2,-5,4,0,nt
CC(OC(=O)CCCOc1ccccc1)C(=O)NC(N)=O (stereo not given),1,-2,6,-1,2,nt
Cc1cc(C(=O)OCC(=O)NCCN2C(=O)CSC2=O)ccc1[N+](=O)[O-],-17,0,-10,0,9.7*,3
Cc1cc(C)c2c(c1)/C(=N/NC(=O)c1cc(C)oc1C)CCC2,0,-7,7,-16,0.0*,-1
N#CC1(NC(=O)CSc2nnc3n2CCCCC3)CCCCC1,-2,1,-1,-1,3,nt
CCCCOCCCn1c(-c2ccco2)nc2nc3ccccc3nc21,-2,-3,-443,0,7.8*,-6
O=C(O)CC(NC(=O)COc1ccc(Cl)cc1Cl)C(=O)O (stereo not given),2,-1,0,11,-1,nt
COC(=O)c1ccc(N2CCN(C)CC2)c(NC(=O)COc2ccc(C)cc2)c1,0,0,7,0,11*,-4
O=C(Nc1ccc(F)cc1)c1ccccc1NS(=O)(=O)N1CCCC1,-8,-1,19,0,8.5*,-6
Cc1cc(C)nc(NS(=O)(=O)c2ccc(NC(=O)CCN3C(=O)c4ccccc4C3=O)cc2)n1,-3,0,-3,5,8.2*,0

# Source: PubChem BioAssay
